Compound activity as filed in PubChem BioAssay.
TIM10 inh = inhibits growth of TIM10 yeast strain. S. cerevisiae TIM10 strain growth, BacTiter-Glo luminescence, 24 h. inhibition, % at 10 µM. actives 1.4% (n = 330,000). AID 463195;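 active = inhibition of 40% or more at the single tested concentration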;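 also: wild-type TIM10 isogenic control strain grown at permissive 25 °C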
Yeast superoxide = lowers age-related superoxide in aged yeast cells; S. cerevisiae aged cells, superoxide DHE fluorescence; stronger effect = lower value; superoxide response (% of plate mean), % at 10 µM; actives 0.18% (n = 330,000);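 active = superoxide response under a set limit, about three screen SD below normal, cut at about 65% in these data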;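 also: yeast aged for seven days with compound at 30 °C before DHE staining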
tim10-1 inh = inhibits growth of tim10-1 mutant yeast | inhibition, % at 20 µM | S. cerevisiae tim10-1 ts strain growth, BacTiter-Glo, 24 h | actives 2.2% (n = 330,000);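 active = inhibition of at least 40%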;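 also: mutant grown at 25 °C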
tim23-1 inh = tim23-1 yeast growth inhibition; inhibition, % at 20 µM; S. cerevisiae tim23-1 growth, BacTiter-Glo luminescence, 24 h; actives 1.3% (n = 330,000);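 active = growth inhibition of the mutant yeast at or above 50%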;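 also: temperature-sensitive mutant grown at 25 °C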
NALP3 yeast inh = blocks the NALP3 inflammasome reconstituted in yeast. actives 0.39% (n = 330,000). inhibition, % at 10 µM. Yeast reconstituted NLRP3/ASC/caspase-1, beta-gal luminescence, 24 h;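 active = inhibition of 50% or more; inactive = inhibition below 50%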
TIM10 conf = confirmation of TIM10 yeast growth inhibitors; actives 63% (n = 4,600); shares compounds with TIM10 inh; inhibition, % at 10 µM; AID 463215; S. cerevisiae tim10 strain growth, BacTiter-Glo luminescence, 24 h;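 active = inhibition of yeast growth at or above a set limit in either of two replicates at 10 µM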; also: this counterscreen used the strain with wild-type TIM10
Large screens that a line does not name were inactive (follow-up assays come after a bar, where shown). In the library only some 3.8% were active in any assay of this set; here they are far more common.

NC(=S)N=Nc1c(O)[nH]c2c(Br)cc(Br)cc12	none
Cc1ccc(Cl)cc1NC(=S)N1CCC(c2ccccc2)C1 (stereo unspecified)	TIM10 inh 52 | TIM10 conf 37
CCOC(=O)CC1=NN(c2ccccc2)C(=O)C1	none
COc1ccc(CCNC(=O)C2CCCN(S(=O)(=O)c3ccc(F)cc3)C2)cc1OC (stereo unspecified)	none
CC(=O)Nc1ccc(S(=O)(=O)NCCC(=O)OCC(=O)c2cccc(Br)c2)cc1	none (no result: Yeast superoxide)
O=Cc1cc(N=Nc2ccccc2Cl)ccc1O	TIM10 inh 62 | TIM10 conf 76
COc1ccc(/C=C/C(=O)c2ccc(Cl)cc2)c(OC)c1	TIM10 inh 44 | TIM10 conf inactive
COc1cc2c(cc1NC(=O)COC(=O)Cn1cnc3ccccc31)oc1ccccc12	TIM10 inh 40.9 (no result: Yeast superoxide) | TIM10 conf inactive
CCCOC(=O)C(C)n1cnc2sc(C)c(C)c2c1=O (stereo unspecified)	none
COC(=O)N/N=C/c1c(C)c(C(=O)c2ccc(F)cc2)n2ccccc12	none
COC(=O)C1=C(C)N(c2cccc3ccccc23)C(=O)C1	none
Brc1ccc(CSc2nnc(-c3cnccn3)n2Cc2ccco2)cc1	TIM10 inh 45 | TIM10 conf inactive
CCOc1ccc(S(=O)(=O)NC(C)C(=O)NCc2ccccn2)cc1 (stereo unspecified)	none
CC12CCC(C(=O)NCc3ccc4c(c3)OCO4)(C(=O)C1=O)C2(C)C (stereo unspecified)	TIM10 inh 41 | TIM10 conf inactive
COc1cccc(-n2nnnc2S(C)(=O)=O)c1	TIM10 inh 59 | TIM10 conf 48
O=C(N/N=C\C=C\c1ccco1)c1cc(-c2ccc3ccccc3c2)n[nH]1	TIM10 inh 51.6 | TIM10 conf 39.9
O=C(C1=COCCO1)N(Cc1nnc(-c2ccccc2Cl)o1)C1CC1	none
CCOc1ccc(NC(=O)c2nn(C)c(C(=O)Nc3ccc(OCC)cc3)c2[N+](=O)[O-])cc1	TIM10 inh 94 | TIM10 conf inactive
Cc1ccc(F)cc1CNC(=O)C1CCC(=O)N(CC2CCCCC2)C1 (stereo unspecified)	none
S=c1[nH]c(-c2ccccc2)cn1-c1ccccc1	TIM10 inh 46 | TIM10 conf 49
Cc1ccc(C(=O)Cn2c(C(=O)/C=C/c3ccccc3)nc3ccccc32)cc1	TIM10 inh 42.9 | TIM10 conf 32.5
Cc1ccc(-c2nc3cc(N)ccc3o2)cc1	TIM10 inh 41 | TIM10 conf 30
C=CCN(CC=C)C(=S)NC(=O)/C=C/c1ccc(OC)cc1	TIM10 inh 44 | TIM10 conf inactive
O=C(CCSc1ccccc1)N1CCCC1	none
CC1=NN(c2ccccc2)C(=O)/C1=C\C=C\c1ccccc1	TIM10 inh 54 | TIM10 conf 38
CSc1cc(-c2ccc(Cl)cc2)c(C(=O)NN)s1	TIM10 inh 44 | TIM10 conf 27
CC(=O)Cc1nsc(NC(=O)c2ccccc2Cl)n1	TIM10 inh 51 | TIM10 conf inactive
O=C(Oc1coc(CSc2ncccn2)cc1=O)c1ccc(Br)o1	TIM10 inh 44 | TIM10 conf inactive
O=C(CS(=O)(=O)c1ccccc1)Nc1nccs1	none
COc1cc(C(=O)N=c2sccn2C)c([N+](=O)[O-])cc1OC	none
CCOc1ccc(-n2ccn(CC(=O)NCCc3ccccc3)c(=O)c2=O)cc1	none (no result: Yeast superoxide)
Cc1ccc(CNC(=S)NC2CCC(C(C)(C)C)CC2)cc1 (stereo unspecified)	TIM10 inh 41.7 | TIM10 conf inactive
CCCC(=O)Nc1sc(C)c(-c2ccc(OC)cc2)c1C#N	none
Cc1c(NS(=O)(=O)c2cc(C(=O)OCC(=O)N3CCC(C)CC3)ccc2Cl)c(=O)n(-c2ccccc2)n1C	none
COc1cccc(N2CCN(C(=O)c3ccc4nc(N5CCC(C)CC5)sc4c3)CC2)c1	TIM10 inh 42 | TIM10 conf 42
CCCCCCOC(=O)Sc1nc2ccccc2o1	TIM10 inh 77 | TIM10 conf 72
CCCCOC(=O)CCn1c(=S)oc2ccccc21	none
COC(=O)CSc1nc2ccccc2o1	none
O=C(Cn1ccc2ccccc2c1=O)N1CCN(c2cccc(Cl)c2)CC1	TIM10 inh 54.5 | TIM10 conf inactive
CCOc1cc(/C=N/O)ccc1OCc1ccc([N+](=O)[O-])cc1	none
O=C(Nc1ccc(Cl)c([N+](=O)[O-])c1)C(Sc1ccccc1)c1ccccc1 (stereo unspecified)	TIM10 inh 42 | TIM10 conf 43
CCc1cc2c(SCC(=O)N3CCCC3=O)ncnc2s1	none
O=C(Nc1ccncc1)c1cn(-c2ccccc2)nc1-c1cccs1	TIM10 inh 44 | TIM10 conf 53
Cc1ccc(C(=O)Nc2ccc(C)c(S(=O)(=O)Nc3ccccc3Cl)c2)s1	none
S=C(NCc1cccs1)Nc1ccc(Br)cc1Cl	TIM10 inh 41 | TIM10 conf 46
CCOCC(=O)Nc1cc(C(=O)Nc2cc(C)cc(C)c2)ccc1Cl	none
Oc1ccc(Br)cc1/C=N/n1c(C2CCCCC2)n[nH]c1=S	TIM10 inh 44.4 | TIM10 conf 56.5
CCOc1cc2c(cc1/C=C1/NC(=O)N(CC(=O)OC)C1=O)OCO2	none
CC(C)Cn1[nH]c2c3c(ccc2c1=O)C(=O)c1ccccc1C3=O	TIM10 inh 58 | TIM10 conf 49
O=C(CN1C(=O)NC2(CCSC2)C1=O)NCc1ccccc1 (stereo unspecified)	none
CCC(C)N(C(=O)CSc1nc(C)c(C)c(C)c1C#N)C1CCS(=O)(=O)C1 (stereo unspecified)	none
CC(=O)Nc1ccc(NC(=O)CSc2n[nH]c(-c3cccs3)n2)cc1	none
CN(C)S(=O)(=O)c1cccc(NC(=S)Nc2ccc(Cl)cc2Cl)c1	none
CCOC(=O)C1CCCN(S(=O)(=O)c2ccc(Cl)nc2)C1 (stereo unspecified)	none
COc1ccc(CCNC(=S)NC(=O)c2ccccc2)cc1C	TIM10 inh 45 | TIM10 conf 50
O=C(Nc1ccccc1)Nc1snnc1C(=O)Nc1cccc(O)c1	none (no result: Yeast superoxide)
CCOC(=O)C1CCN(S(=O)(=O)c2ccc3c(c2)CC(C)N3C(=O)C2CC2)CC1 (stereo unspecified)	TIM10 inh 40 | TIM10 conf 49
CC(C)(C)c1nnc(NC(=S)Nc2ccccc2)s1	TIM10 inh 45 | TIM10 conf inactive
Cc1ccc(C(=O)NCCNS(C)(=O)=O)cc1	none
CCC(C)c1ccccc1NC(=O)c1cc(C)no1 (stereo unspecified)	none
CC(=O)c1ccc(NC(=S)NC(=O)Cc2ccc(Cl)cc2)cc1	none
O=C(COc1ccc2c(c1)CCC2)N1CCc2ccccc21	TIM10 inh 45 | TIM10 conf 37
